According to PubChem BioAssay (NCATS):
Results filed as inconclusive are left out. Activity calls are given as the source filed them. The call rests on the fitted dose curve; in most records, active means well fitted inhibition curve with a large enough effect; inconclusive means small, poorly fitted or top-dose-only effect; inactive means flat fitted curve, though single readings scatter. Where a SMILES comes first, the peptide text is derived from it. [ ]: non-standard residue; d: D form. ξ: configuration not given here. ξTyr(βOH) = NC(C(=O)O)C(O)c1ccc(O)cc1

What follows are compounds tested on HACAT (assay: qHTS assay to identify novel small-molecules to repurpose for Merkel cell carcinoma treatment (AID 1296009; further: nearly all actives have a fitted effect of over 60% in size)). Details: MCC and control cell lines, CellTiter-Glo viability, 72 h; at 44.8 µM (top of the series) unless noted.
How it was run: (§1)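 Viability readout: ATP luminescence (CellTiter-Glo) after 72 hr drug exposure at 37 degree celsius. Dose-response format was 8 points for NPC and 11 points for MIPE; data normalized to in-plate controls.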

SMILES | outcome
CC(=C\C(C)O)/C=C(\C)C(=O)CC1CC(CC(N)=O)CC(=O)O1 (stereo not drawn) | inactive
CC(=O)OCC1=CCC2C(C)(C)CCCC2(C)C12CCC(C)(CC(=O)O)O2 (stereo not drawn) | inactive
C[C@H]1CC[C@H]2[C@@H](C=C[C@@](C)(O)[C@]2(C)C(=O)CCO)C1 | inactive
CC1=C(CO)CC(C(C)C2CCC3C4CC=C5CC(OC6OC(COC7OC(CO)C(O)C(O)C7O)C(O)C(O)C6O)CC(O)C5(C)C4CCC23C)OC1=O (stereo not drawn) | inactive [at 17.4 µM]
CC(=O)c1c(C)cccc1O[C@@H]1O[C@H](CO)[C@@H](O)[C@H](O)[C@H]1O | inactive
C/C1=C\CC[C@]2(C)O[C@H]2C(=O)c2c(C)coc2C1 | inactive
CNc1nc(C)nc(N[C@H]2CCC[C@@H](C(=O)NCc3ccc(C#N)cc3C(F)(F)F)C2)n1 | inactive
CC(=O)O[C@@H]1[C@@H](O)[C@H](C)O[C@@H](O[C@H]2[C@@H]3C=CO[C@@H](O[C@@H]4O[C@H](CO)[C@@H](O)[C@H](O)[C@H]4OC(C)=O)[C@@H]3[C@@]3(CO)O[C@@H]23)[C@@H]1OC(=O)/C=C/c1ccc(O)cc1 | inactive [at 17.4 µM]
CCC1=C(C)C(=O)C(C)CC12C(=O)CCC2C(=O)O (stereo not drawn) | inactive
Nc1ncnc2c1c(COc1cccc(Cl)c1)nn2C1CCOCC1 | inactive
CC1(C)CC[C@]2(C(=O)O[C@@H]3O[C@H](CO)[C@@H](O)[C@H](O)[C@H]3O)CC[C@]3(C)C(=CCC4[C@@]5(C)CC[C@H](O[C@@H]6O[C@H](C(=O)O)[C@@H](O[C@@H]7O[C@H](CO)[C@@H](O)[C@H](O)[C@H]7O)[C@H](O)[C@H]6O[C@@H]6O[C@H](CO)[C@@H](O)[C@H](O)[C@H]6O)C(C)(C)C5CC[C@]43C)C2C1 (stereo partly drawn) | inactive [at 9.27 µM]
C=C(C(=O)OC)[C@]12O[C@@](C)(CC[C@@]3(O)/C(=C\C)C(=O)O[C@]3(C)C[C@@H]1OC(=O)C(CO)CN1CCCC1C(=O)O)CC2=O (stereo partly drawn) | inactive [at 17.4 µM]
COc1cc(/C=C/C(=O)O[C@H]2[C@@H]3C=CO[C@@H](O[C@@H]4O[C@H](CO)[C@@H](O)[C@H](O)[C@H]4O)[C@@H]3[C@@]3(CO)O[C@@H]23)ccc1O | inactive [at 17.4 µM]
CC(C)(Oc1ccc(-c2nc3cc(Cl)ccc3s2)cc1)C(=O)O | inactive
COC1OC(=O)C2=C1C1(C)CCCC(C)(C)C1CC2O (stereo not drawn) | inactive
C/C1=C\CC(C)(C)/C=C/C/C(C(=O)O)=C/CC1 | inactive
CC1CCC2(NC1)OC1C(O)C3C4CCC5CC(O[C@@H]6O[C@H](CO)[C@@H](O)[C@H](O)[C@H]6O[C@@H]6O[C@@H](C)[C@H](O)[C@@H](O)[C@H]6O)CCC5(C)C4CCC3(C)C1C2C (stereo partly drawn) | inactive [at 17.4 µM]
O=C(O)/C=C/c1ccc2occc2c1O[C@@H]1O[C@H](CO)[C@@H](O)[C@H](O)[C@H]1O | inactive
C=C(COC(=O)CC(C)C)C1Cc2cc(C(C)=O)ccc2O1 (stereo not drawn) | inactive
COc1cc(C2CC(=O)Nc3c2cc(Br)c2ccccc32)cc(OC)c1OC (stereo not drawn) | inactive
CCC(C)C(=O)OC[C@H]1O[C@H](O[C@H]2O[C@H](CO)[C@@H](O)[C@H](O)[C@H]2O)[C@H](O)[C@@H](O)[C@@H]1O (stereo partly drawn) | inactive [at 17.4 µM]
COC(=O)C1=CO[C@@H](O[C@@H]2O[C@H](CO)[C@@H](O)[C@H](O)[C@H]2O)[C@@H]2[C@@H](C)[C@@H](O)C(O)[C@H]12 (stereo partly drawn) | inactive [at 17.4 µM]
CCCC1=CC2=C(CO1)C(=O)C(C)(O)C(OC(=O)c1c(C)cc(OC)cc1O)C2 (stereo not drawn) | inactive [at 17.4 µM]
C=C(CC/C=C(\C)C(=O)O)C1(O)CC=C(C)CC1 (stereo not drawn) | inactive
COc1ccc(C2(O)c3ccccc3NC(=O)C2OC)cc1 (stereo not drawn) | inactive

These compounds were tested on NIH3T3 in the same assay as above. Details: MCC and control cell lines, CellTiter-Glo viability, 72 h; at 44.8 µM (top of the series) unless noted.
How it was run: as §1

SMILES | outcome
NC1(c2ccc(NC(=O)c3ccnc(-c4cc(C(=O)O)ccn4)c3)cc2)CC1 | inactive
CCCC/C=C\CCCCCc1cc(=O)c2ccccc2n1C | inactive
COCc1c(O)c(C(=O)O)c(C)c2c1OC(=O)c1c(C)cc(O)c(CO)c1O2 | inactive
C/C=C/C=C/C1=C2C(=O)C3(C)C4C(C(=O)CC(O)/C=C/C)=C(O1)C1(C)C2C2(C)OC1(O)C4(C)OC23O (stereo not drawn) | inactive [at 17.4 µM]
CC12CC(O)C(O)C=C1c1cc(O)cc(O)c1C(=O)O2 (stereo not drawn) | inactive
C=C1C2(C)CC3C4(C)C=CC(=O)OC(C)(C)C4CCC3(C)C1(C(=O)OC)C(=O)C(C)(O)C2=O (stereo not drawn) | inactive [at 17.4 µM]
CC1(C)[C@H]2C[C@H](C/C=C\CCCC(=O)O)[C@@H](NC(=O)c3csc4ccc(O)cc34)[C@@H]1C2 | inactive
CC(C)c1ccc2c(c1)CCC1[C@](C)(C(=O)O)CCC[C@]21C (stereo partly drawn) | inactive
C[C@@H]1O[C@@H](OC(=O)Cc2ccccc2)[C@H](O)[C@H](O)[C@H]1O | inactive
Cn1cc(-c2c[nH]c3ncnc(N4CCOCC4)c23)cn1 | inactive
CC(C)C1NC(=O)C(CC2(O)c3ccccc3N3C(=O)C(Cc4ccccc4)NC32)NC1=O (stereo not drawn) | inactive [at 17.4 µM]
C[C@@]12CC3(S(=O)(=O)O)OC(O1)[C@]1(COC(=O)c4ccccc4)[C@H]3C[C@]21O[C@@H]1O[C@H](CO)[C@@H](O)[C@H](O)[C@H]1O | inactive [at 17.4 µM]
CC(C)C1NC(=O)CNC(=O)C2CCCN2C(=O)C(Cc2c[nH]c3ccccc23)NC(=O)CNC(=O)C(C(O)c2ccc(O)cc2)NC(=O)CNC1=O (stereo not drawn) (cyclo(G[ξTyr(βOH)]GWPGV); configuration not given here) | inactive [at 17.4 µM]
CC(=C\C(C)O)/C=C(\C)C(=O)CC1CC(CC(N)=O)CC(=O)O1 (stereo not drawn) | inactive
CC(=O)OCC1=CCC2C(C)(C)CCCC2(C)C12CCC(C)(CC(=O)O)O2 (stereo not drawn) | inactive
C[C@H]1CC[C@H]2[C@@H](C=C[C@@](C)(O)[C@]2(C)C(=O)CCO)C1 | inactive
CC1=C(CO)CC(C(C)C2CCC3C4CC=C5CC(OC6OC(COC7OC(CO)C(O)C(O)C7O)C(O)C(O)C6O)CC(O)C5(C)C4CCC23C)OC1=O (stereo not drawn) | inactive [at 17.4 µM]
CC(=O)c1c(C)cccc1O[C@@H]1O[C@H](CO)[C@@H](O)[C@H](O)[C@H]1O | inactive
C/C1=C\CC[C@]2(C)O[C@H]2C(=O)c2c(C)coc2C1 | inactive

SMILES | outcome
CNc1nc(C)nc(N[C@H]2CCC[C@@H](C(=O)NCc3ccc(C#N)cc3C(F)(F)F)C2)n1 | inactive
CC(=O)O[C@@H]1[C@@H](O)[C@H](C)O[C@@H](O[C@H]2[C@@H]3C=CO[C@@H](O[C@@H]4O[C@H](CO)[C@@H](O)[C@H](O)[C@H]4OC(C)=O)[C@@H]3[C@@]3(CO)O[C@@H]23)[C@@H]1OC(=O)/C=C/c1ccc(O)cc1 | inactive [at 17.4 µM]
CCC1=C(C)C(=O)C(C)CC12C(=O)CCC2C(=O)O (stereo not drawn) | inactive
Nc1ncnc2c1c(COc1cccc(Cl)c1)nn2C1CCOCC1 | inactive
CC1(C)CC[C@]2(C(=O)O[C@@H]3O[C@H](CO)[C@@H](O)[C@H](O)[C@H]3O)CC[C@]3(C)C(=CCC4[C@@]5(C)CC[C@H](O[C@@H]6O[C@H](C(=O)O)[C@@H](O[C@@H]7O[C@H](CO)[C@@H](O)[C@H](O)[C@H]7O)[C@H](O)[C@H]6O[C@@H]6O[C@H](CO)[C@@H](O)[C@H](O)[C@H]6O)C(C)(C)C5CC[C@]43C)C2C1 (stereo partly drawn) | inactive [at 9.27 µM]
C=C(C(=O)OC)[C@]12O[C@@](C)(CC[C@@]3(O)/C(=C\C)C(=O)O[C@]3(C)C[C@@H]1OC(=O)C(CO)CN1CCCC1C(=O)O)CC2=O (stereo partly drawn) | inactive [at 17.4 µM]
COc1cc(/C=C/C(=O)O[C@H]2[C@@H]3C=CO[C@@H](O[C@@H]4O[C@H](CO)[C@@H](O)[C@H](O)[C@H]4O)[C@@H]3[C@@]3(CO)O[C@@H]23)ccc1O | inactive [at 17.4 µM]
CC(C)(Oc1ccc(-c2nc3cc(Cl)ccc3s2)cc1)C(=O)O | inactive
COC1OC(=O)C2=C1C1(C)CCCC(C)(C)C1CC2O (stereo not drawn) | inactive
C/C1=C\CC(C)(C)/C=C/C/C(C(=O)O)=C/CC1 | inactive
CC1CCC2(NC1)OC1C(O)C3C4CCC5CC(O[C@@H]6O[C@H](CO)[C@@H](O)[C@H](O)[C@H]6O[C@@H]6O[C@@H](C)[C@H](O)[C@@H](O)[C@H]6O)CCC5(C)C4CCC3(C)C1C2C (stereo partly drawn) | inactive [at 17.4 µM]
O=C(O)/C=C/c1ccc2occc2c1O[C@@H]1O[C@H](CO)[C@@H](O)[C@H](O)[C@H]1O | inactive
C=C(COC(=O)CC(C)C)C1Cc2cc(C(C)=O)ccc2O1 (stereo not drawn) | inactive
COc1cc(C2CC(=O)Nc3c2cc(Br)c2ccccc32)cc(OC)c1OC (stereo not drawn) | inactive
CCC(C)C(=O)OC[C@H]1O[C@H](O[C@H]2O[C@H](CO)[C@@H](O)[C@H](O)[C@H]2O)[C@H](O)[C@@H](O)[C@@H]1O (stereo partly drawn) | inactive [at 17.4 µM]
COC(=O)C1=CO[C@@H](O[C@@H]2O[C@H](CO)[C@@H](O)[C@H](O)[C@H]2O)[C@@H]2[C@@H](C)[C@@H](O)C(O)[C@H]12 (stereo partly drawn) | inactive [at 17.4 µM]
CCCC1=CC2=C(CO1)C(=O)C(C)(O)C(OC(=O)c1c(C)cc(OC)cc1O)C2 (stereo not drawn) | inactive [at 17.4 µM]
C=C(CC/C=C(\C)C(=O)O)C1(O)CC=C(C)CC1 (stereo not drawn) | inactive
COc1ccc(C2(O)c3ccccc3NC(=O)C2OC)cc1 (stereo not drawn) | inactive
